Source: the supplement of paper PMC4466140

Assays:
Assay in all cases: SPOT peptide array binding signal intensity (averaged, normalized) (arbitrary units (background-subtracted, floor 0; scale differs between SH3 domains)); higher = stronger binding of the SH3 domain to the peptide
CaNbp2 = target: CaNbp2
Protocol: (§1)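 GST-tagged SH3 domains from S. cerevisiae (Sc), A. gossypii (Ag), C. albicans (Ca) and S. pombe (Sp) were incubated at 10 ug/ml overnight at 4 C on cellulose SPOT membranes carrying 292 synthetic 15-mer peptides mined from the S. cerevisiae proteome (cysteines replaced by serines). Binding was detected with anti-GST antibody, HRP secondary and chemiluminescence, quantified with Genespotter, and reported as normalized spot intensities averaged over biological replicates.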

CaRvs167 = target: CaRvs167
Protocol: as §1

CaRvs167-3 = target: CaRvs167-3
Protocol: as §1

CaSho1 = target: CaSho1
Protocol: as §1

CaSla1-D1-D2 = target: CaSla1-D1-D2
Protocol: as §1

CaSla1-D3 = target: CaSla1-D3
Protocol: as §1

ScAbp1 = target: ScAbp1
Protocol: as §1

ScBbc1 = target: ScBbc1
Protocol: as §1

ScBem1-D1 = target: ScBem1-D1
Protocol: as §1

ScBzz1-D1 = target: ScBzz1-D1
Protocol: as §1

ScBzz1-D2 = target: ScBzz1-D2
Protocol: as §1

ScCyk3 = target: ScCyk3
Protocol: as §1

ScFus1 = target: ScFus1
Protocol: as §1

ScHof1 = target: ScHof1
Protocol: as §1

ScHse1 = target: ScHse1
Protocol: as §1

ScLsb1 = target: ScLsb1
Protocol: as §1

ScLsb2 = target: ScLsb2
Protocol: as §1

ScLsb3 = target: ScLsb3
Protocol: as §1

ScLsb4 = target: ScLsb4
Protocol: as §1

ScMyo3 = target: ScMyo3
Protocol: as §1

ScMyo5 = target: ScMyo5
Protocol: as §1

ScNbp2 = target: ScNbp2
Protocol: as §1

ScPex13 = target: ScPex13
Protocol: as §1

ScRvs167 = target: ScRvs167
Protocol: as §1

ScSho1 = target: ScSho1
Protocol: as §1

ScSla1-D1-D2 = target: ScSla1-D1-D2
Protocol: as §1

ScSla1-D3 = target: ScSla1-D3
Protocol: as §1

SpAbp1-D1 = target: SpAbp1-D1
Protocol: as §1

SpBbc1 = target: SpBbc1
Protocol: as §1

SpBzz1-D1 = target: SpBzz1-D1
Protocol: as §1

SpBzz1-D2 = target: SpBzz1-D2
Protocol: as §1

SpCyk3 = target: SpCyk3
Protocol: as §1

SpHof1 = target: SpHof1
Protocol: as §1

SpHof1-2 = target: SpHof1-2
Protocol: as §1

SpHof1-3 = target: SpHof1-3
Protocol: as §1

SpHse1 = target: SpHse1
Protocol: as §1

SpLsb1 = target: SpLsb1
Protocol: as §1

SpLsb4 = target: SpLsb4
Protocol: as §1

SpMyo1 = target: SpMyo1
Protocol: as §1

SpNbp2 = target: SpNbp2
Protocol: as §1

SpPex13 = target: SpPex13
Protocol: as §1

SpRvs167 = target: SpRvs167
Protocol: as §1

SpSla1-D1-D2 = target: SpSla1-D1-D2
Protocol: as §1

SpSla1-D3 = target: SpSla1-D3
Protocol: as §1

AgAbp1 = target: AgAbp1
Protocol: as §1

AgBbc1 = target: AgBbc1
Protocol: as §1

AgBem1-D1 = target: AgBem1-D1
Protocol: as §1

AgBzz1-D1 = target: AgBzz1-D1
Protocol: as §1

AgBzz1-D2 = target: AgBzz1-D2
Protocol: as §1

AgCyk3 = target: AgCyk3
Protocol: as §1

AgFus1 = target: AgFus1
Protocol: as §1

AgHof1 = target: AgHof1
Protocol: as §1

AgHse1 = target: AgHse1
Protocol: as §1

AgLsb1 = target: AgLsb1
Protocol: as §1

AgLsb4 = target: AgLsb4
Protocol: as §1

AgMyo5 = target: AgMyo5
Protocol: as §1

AgNbp2 = target: AgNbp2
Protocol: as §1

AgRvs167 = target: AgRvs167
Protocol: as §1

AgSho1 = target: AgSho1
Protocol: as §1

AgSla1-D1-D2 = target: AgSla1-D1-D2
Protocol: as §1

AgSla1-D3 = target: AgSla1-D3
Protocol: as §1

CaAbp1-D1 = target: CaAbp1-D1
Protocol: as §1

CaAbp1-D2 = target: CaAbp1-D2
Protocol: as §1

CaBbc1 = target: CaBbc1
Protocol: as §1

CaBem1-D1 = target: CaBem1-D1
Protocol: as §1

CaBzz1-D1 = target: CaBzz1-D1
Protocol: as §1

CaBzz1-D2 = target: CaBzz1-D2
Protocol: as §1

CaCyk3 = target: CaCyk3
Protocol: as §1

CaFus1 = target: CaFus1
Protocol: as §1

CaHof1 = target: CaHof1
Protocol: as §1

CaHse1 = target: CaHse1
Protocol: as §1

CaLsb1 = target: CaLsb1
Protocol: as §1

CaLsb4 = target: CaLsb4
Protocol: as §1

CaMyo5 = target: CaMyo5
Protocol: as §1

TKIRRRPQQPLTDFT
SPOT peptide array binding signal intensity (CaNbp2): 48.5 | SPOT peptide array binding signal intensity (CaRvs167): 2.67 | SPOT peptide array binding signal intensity (CaRvs167-3): 15.5 | SPOT peptide array binding signal intensity (CaSho1): 38 | SPOT peptide array binding signal intensity (CaSla1-D1-D2): 24 | SPOT peptide array binding signal intensity (CaSla1-D3): 0.5 | SPOT peptide array binding signal intensity (ScAbp1): 25 | SPOT peptide array binding signal intensity (ScBbc1): 63.5 | SPOT peptide array binding signal intensity (ScBem1-D1): 10 | SPOT peptide array binding signal intensity (ScBzz1-D1): 33 | SPOT peptide array binding signal intensity (ScBzz1-D2): 18 | SPOT peptide array binding signal intensity (ScCyk3): 38 | SPOT peptide array binding signal intensity (ScFus1): 44 | SPOT peptide array binding signal intensity (ScHof1): ≤ 0 | SPOT peptide array binding signal intensity (ScHse1): 281 | SPOT peptide array binding signal intensity (ScLsb1): 4.75 | SPOT peptide array binding signal intensity (ScLsb2): 1 | SPOT peptide array binding signal intensity (ScLsb3): 115 | SPOT peptide array binding signal intensity (ScLsb4): 15 | SPOT peptide array binding signal intensity (ScMyo3): 1 | SPOT peptide array binding signal intensity (ScMyo5): 2 | SPOT peptide array binding signal intensity (ScNbp2): 93 | SPOT peptide array binding signal intensity (ScPex13): 6.75 | SPOT peptide array binding signal intensity (ScRvs167): 14 | SPOT peptide array binding signal intensity (ScSho1): 148 | SPOT peptide array binding signal intensity (ScSla1-D1-D2): 240 | SPOT peptide array binding signal intensity (ScSla1-D3): 38.5 | SPOT peptide array binding signal intensity (SpAbp1-D1): 94 | SPOT peptide array binding signal intensity (SpBbc1): 5.75 | SPOT peptide array binding signal intensity (SpBzz1-D1): 253 | SPOT peptide array binding signal intensity (SpBzz1-D2): ≤ 0 | SPOT peptide array binding signal intensity (SpCyk3): 1.5 | SPOT peptide array binding signal intensity (SpHof1): 65.5 | SPOT peptide array binding signal intensity (SpHof1-2): 5.5 | SPOT peptide array binding signal intensity (SpHof1-3): 164 | SPOT peptide array binding signal intensity (SpHse1): 93 | SPOT peptide array binding signal intensity (SpLsb1): 5 | SPOT peptide array binding signal intensity (SpLsb4): 104 | SPOT peptide array binding signal intensity (SpMyo1): 8 | SPOT peptide array binding signal intensity (SpNbp2): 10.5 | SPOT peptide array binding signal intensity (SpPex13): 1 | SPOT peptide array binding signal intensity (SpRvs167): 11.8 | SPOT peptide array binding signal intensity (SpSla1-D1-D2): 1 | SPOT peptide array binding signal intensity (SpSla1-D3): ≤ 0

KFIPSRPAPKPPSSA
SPOT peptide array binding signal intensity (AgAbp1): 1640 | SPOT peptide array binding signal intensity (AgBbc1): 1210 | SPOT peptide array binding signal intensity (AgBem1-D1): 98 | SPOT peptide array binding signal intensity (AgBzz1-D1): 70 | SPOT peptide array binding signal intensity (AgBzz1-D2): 69.5 | SPOT peptide array binding signal intensity (AgCyk3): ≤ 0 | SPOT peptide array binding signal intensity (AgFus1): ≤ 0 | SPOT peptide array binding signal intensity (AgHof1): 26.2 | SPOT peptide array binding signal intensity (AgHse1): 37 | SPOT peptide array binding signal intensity (AgLsb1): 674 | SPOT peptide array binding signal intensity (AgLsb4): 30.5 | SPOT peptide array binding signal intensity (AgMyo5): 1380 | SPOT peptide array binding signal intensity (AgNbp2): 11400 | SPOT peptide array binding signal intensity (AgRvs167): 5.5 | SPOT peptide array binding signal intensity (AgSho1): ≤ 0 | SPOT peptide array binding signal intensity (AgSla1-D1-D2): 51 | SPOT peptide array binding signal intensity (AgSla1-D3): 1 | SPOT peptide array binding signal intensity (CaAbp1-D1): 1850 | SPOT peptide array binding signal intensity (CaAbp1-D2): 1020 | SPOT peptide array binding signal intensity (CaBbc1): 1910 | SPOT peptide array binding signal intensity (CaBem1-D1): 1550 | SPOT peptide array binding signal intensity (CaBzz1-D1): 1780 | SPOT peptide array binding signal intensity (CaBzz1-D2): 1310 | SPOT peptide array binding signal intensity (CaCyk3): 46 | SPOT peptide array binding signal intensity (CaFus1): 75 | SPOT peptide array binding signal intensity (CaHof1): ≤ 0 | SPOT peptide array binding signal intensity (CaHse1): 2.25 | SPOT peptide array binding signal intensity (CaLsb1): ≤ 0 | SPOT peptide array binding signal intensity (CaLsb4): 190 | SPOT peptide array binding signal intensity (CaMyo5): 24 | SPOT peptide array binding signal intensity (CaNbp2): 6170 | SPOT peptide array binding signal intensity (CaRvs167): 51 | SPOT peptide array binding signal intensity (CaRvs167-3): 2 | SPOT peptide array binding signal intensity (CaSho1): ≤ 0 | SPOT peptide array binding signal intensity (CaSla1-D1-D2): 1010 | SPOT peptide array binding signal intensity (CaSla1-D3): 65.5 | SPOT peptide array binding signal intensity (ScAbp1): 323 | SPOT peptide array binding signal intensity (ScBbc1): 716 | SPOT peptide array binding signal intensity (ScBem1-D1): ≤ 0 | SPOT peptide array binding signal intensity (ScBzz1-D1): 87 | SPOT peptide array binding signal intensity (ScBzz1-D2): 8 | SPOT peptide array binding signal intensity (ScCyk3): 1 | SPOT peptide array binding signal intensity (ScFus1): 0.5 | SPOT peptide array binding signal intensity (ScHof1): 1 | SPOT peptide array binding signal intensity (ScHse1): ≤ 0 | SPOT peptide array binding signal intensity (ScLsb1): 51.8 | SPOT peptide array binding signal intensity (ScLsb2): 288 | SPOT peptide array binding signal intensity (ScLsb3): 982 | SPOT peptide array binding signal intensity (ScLsb4): 13 | SPOT peptide array binding signal intensity (ScMyo3): 2740 | SPOT peptide array binding signal intensity (ScMyo5): 1420 | SPOT peptide array binding signal intensity (ScNbp2): 8490 | SPOT peptide array binding signal intensity (ScPex13): 2800 | SPOT peptide array binding signal intensity (ScRvs167): 396 | SPOT peptide array binding signal intensity (ScSho1): 18 | SPOT peptide array binding signal intensity (ScSla1-D1-D2): 1290 | SPOT peptide array binding signal intensity (ScSla1-D3): 769 | SPOT peptide array binding signal intensity (SpAbp1-D1): 602 | SPOT peptide array binding signal intensity (SpBbc1): 110 | SPOT peptide array binding signal intensity (SpBzz1-D1): 1050
